Screens: PubChem BioAssay, National Center for Advancing Translational Sciences (NCATS)
IL2 activator = activates IL-2 in a cell-based reporter assay | actives 0.065% (n = 360,000) | activation, % (series mostly up to about 46 µM) | IL-2 activation reporter assay, cell-based qHTS; stimulated with anti-CD3/CD4/CD28 beads; in transgenic mouse T cells | AID 652025; in the data active means activation above about 50%; inconclusive means mostly about 30% to 49%; further: 0% is about no effect
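Using fluorescent plate cytometry, EGFP and DsRed are detected in transgenic mouse T cells stimulated 18 h at 37 degrees C with antibody-coated beads after 60 min compound pretreatment.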
Nrf2 activator = Nrf2 pathway activation; AREc32 ARE-luciferase reporter (MCF7-derived line), luminescence, 24 h; Potency, µM (titrated, usually from 46.1 µM), without a hit: top-dose activation, usual class: activators; actives 0.31% (n = 410,000); AID 624171; further: potency means the concentration at half of the fitted maximal effect; % of control where 0% means no effect; nearly all actives have a fitted effect of over 65% in size
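AREc32 cells carrying an ARE-driven firefly luciferase, 1000 cells/well in OPTI-MEM with 5% FBS, dosed after overnight attachment and incubated 24 hr at 37 deg C. Steady-Glo luminescence read after 30 min at RT.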
BRCA1 expr up = activators of BRCA1 expression; MCF7-BRCA1-FFLuc reporter, luminescence, 48 h; response scale: scaled: vehicle 0%, 10 µM genistein 100%; Potency, µM (series often up to 46.1 µM), for the others: top-dose activation, actives largely listed as activators; actives 1.1% (n = 380,000); AID 624202; further: potency means the concentration at half of the fitted maximal effect; nearly all actives have a fitted effect of over 80% in size
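Compounds are tested at multiple concentrations on MCF7 BRCA1-luciferase reporter cells seeded at 2000 per well; after 48 h, a single luminescence end-point is taken and curves fitted to the normalized data.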
ELG1 repair inh = inhibitors of ELG1-dependent DNA repair in HEK293T cells | HEK293T ELG1-luciferase reporter, luminescence, 16 h; DNA damage induced by 5-fluorouridine | Potency, µM (doses to about 46.1 µM), for the others: at the highest dose activity change, negative = inhibition, usual class: inhibitors | actives 2.3% (n = 330,000) | AID 504467; further: potency means the concentration at half of the fitted maximal effect; on the % scale 0 is the no-effect control and ±100 the full control effect; nearly all actives have a fitted effect of over 55% in size
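Step one: seed 2,000 cells per well. Step two: pin-transfer compound or DMSO alongside 5-fluorouridine. Step three: incubate 16 hr, 37 °C, 5% CO2. Step four: add ONE-Glo, wait 30 min, read luminescence.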
* marks the source's active call; other numbers are inactive results; [ ] = remark or other dose. Shown are actives, neighbours in structure and some others; about 3.1% of the full set was active somewhere. Unless noted, the call rests on the fitted dose curve; in most records, active means well fitted curve in the direction sought with a large enough effect; inconclusive means small, poorly fitted or top-dose-only effect, or another doubt; inactive means no such curve, though single readings can be large; an effect the other way counts as inactive or inconclusive.

Screening COc1cc(OC)c(/C=C/c2ccncn2)c(OC)c1 returned BRCA1 expr up 6%.
Screening O=C(C1CCN(S(=O)(=O)c2cccc3nsnc23)CC1)N1CC=C(c2ccccc2)CC1 returned IL2 activator 0, Nrf2 activator 2%, BRCA1 expr up -26% and ELG1 repair inh 18µM*.
`NC(=S)N/N=C1\CCOc2ccc(Cl)cc21` gave IL2 activator 0, Nrf2 activator 12%, BRCA1 expr up -46% and ELG1 repair inh 21µM*.
CN(C)S(=O)(=O)Oc1ccc(C(=O)Nc2cccc(Cl)c2)cc1 was read as IL2 activator -1, Nrf2 activator 2%, BRCA1 expr up inconclusive and ELG1 repair inh inconclusive.
For CC(C)Cn1c(N)c(C(=O)COC(=O)c2ccc(Br)cc2)c(=O)n(C)c1=O the results were IL2 activator 0, Nrf2 activator -1%, BRCA1 expr up -3% and ELG1 repair inh 21µM*.
`Fc1ccc(-n2cc(-c3ccccc3)c3c(N4CCOCC4)ncnc32)cc1` gave IL2 activator -4, Nrf2 activator 0%, BRCA1 expr up -43% and ELG1 repair inh 21µM*.
For CCOC(=O)N1CCN(Cc2nc(N)nc(Nc3ccc(Oc4ccccc4)cc3)n2)CC1 the results were IL2 activator 1, Nrf2 activator 13%, BRCA1 expr up -32% and ELG1 repair inh 12µM*.
COc1ccc(OC)c(C2CC(c3c(-c4ccccc4)c4cc(Cl)ccc4[nH]c3=O)=NN2S(C)(=O)=O)c1 (stereo unspecified) was read as IL2 activator 4, Nrf2 activator -1%, BRCA1 expr up -30% and ELG1 repair inh 5.2µM*.
For CCc1nc2ccc(C(=O)NCc3ccc4c(c3)OCO4)cn2c1N(C)C(=O)Cc1ccccc1 the results were IL2 activator 0, Nrf2 activator -1% and BRCA1 expr up -7%.
For CC1(C)COC(/C=C/c2cccc([N+](=O)[O-])c2)=N1 the results were IL2 activator -1, Nrf2 activator 13µM*, BRCA1 expr up -86% and ELG1 repair inh inconclusive.
Nc1cc(Cl)nc(N/N=C/c2ccccc2[N+](=O)[O-])n1 was read as IL2 activator 0, Nrf2 activator 6%, BRCA1 expr up 11µM* and ELG1 repair inh inconclusive.
CC(C)CCSc1nc(N2CCOCC2)c2c(c1C#N)CC(C)(C)OC2 was read as IL2 activator -4, Nrf2 activator 0%, BRCA1 expr up -34% and ELG1 repair inh 12µM*.
`COc1ccc(N/N=C(\C#N)C(=N)N2CCCCC2)cc1` gave IL2 activator 1, Nrf2 activator 4%, BRCA1 expr up 7.9µM* and ELG1 repair inh inconclusive.
COc1cc(-c2nnc(-c3cc(OC)c(OC)c(OC)c3)o2)cc(OC)c1OC was read as IL2 activator 1, Nrf2 activator -1%, BRCA1 expr up -31% and ELG1 repair inh 8.2µM*.
For O=C(NCc1ccncc1)C(=O)NCC(c1ccco1)N1CCN(c2ccccc2)CC1 (stereo unspecified) the results were IL2 activator -2, Nrf2 activator -2%, BRCA1 expr up -22% and ELG1 repair inh 21µM*.
Screening NC(=O)c1sc2nc3c(c(-c4ccco4)c2c1N)CCCC3 returned IL2 activator 0, Nrf2 activator -1%, BRCA1 expr up 10% and ELG1 repair inh 9.2µM*.
`O=C(NCc1ccccc1)N1CCOCC1` gave IL2 activator -2, Nrf2 activator 0%, BRCA1 expr up -2% and ELG1 repair inh 20%.
Screening CCc1ccc(Nc2n[n+](-c3ccccc3)c(-c3ccc(N(CC)CC)cc3)s2)cc1 returned IL2 activator 0, Nrf2 activator 8%, BRCA1 expr up -71% and ELG1 repair inh -3%.
Cc1ccc(-c2nn(-c3cccc([N+](=O)[O-])c3)c3c2cnc2ccc(F)cc23)cc1 was read as Nrf2 activator 0%.
Screening COC(=O)c1[nH]c2cccc(OC)c2c1NC(=O)CCN1CCSCC1 returned IL2 activator -1, Nrf2 activator -1%, BRCA1 expr up -1% and ELG1 repair inh -1%.
O=C(Nc1cccc(Br)c1)c1cccc(OC(=S)N2CCOCC2)c1 was read as IL2 activator -1, Nrf2 activator 9%, BRCA1 expr up -87% and ELG1 repair inh 15µM*.
`COc1ccc(Cn2c(O)c(/C=N/NC(=O)c3cccnc3)c3ccccc3c2=O)cc1` gave IL2 activator 1, Nrf2 activator -1%, BRCA1 expr up -77% and ELG1 repair inh 18µM*.
`O=C(C1CCCN(S(=O)(=O)c2cccc3nsnc23)C1)N1CC=C(c2ccccc2)CC1` (stereo unspecified) gave IL2 activator -3, Nrf2 activator -1%, BRCA1 expr up -50% and ELG1 repair inh inconclusive.
For O=C(OCc1ccccc1)N1CCOCCOCCN(C(=O)OCc2ccccc2)CCOCCOCC1 the results were IL2 activator -1, Nrf2 activator -1%, BRCA1 expr up -46% and ELG1 repair inh 10µM*.
Screening O=C(c1ccc(F)cc1)c1ccc(N2CCCCC2)cc1 returned IL2 activator 0, Nrf2 activator 0%, BRCA1 expr up 5µM* and ELG1 repair inh inconclusive.
For c1ccc(-c2ccc(-c3csnn3)cc2)cc1 the results were IL2 activator 0, Nrf2 activator 26%, BRCA1 expr up 7.9µM* and ELG1 repair inh inconclusive.
`Cc1ccc(Cn2nnc3c(=O)[nH]c(C4CCN(C(=O)c5cccs5)CC4)nc32)cc1` gave IL2 activator -1, Nrf2 activator 0%, BRCA1 expr up -48% and ELG1 repair inh 9.2µM*.
For COc1cc(NC(=O)Cn2c(=O)n(Cc3ccccc3Cl)c(=O)c3cc(OC)c(OC)cc32)cc(OC)c1 the results were Nrf2 activator -1% and BRCA1 expr up 2%.
Cc1cc2ccccc2cc1C(=O)c1ccccc1 was read as IL2 activator -1, Nrf2 activator 2% and BRCA1 expr up -2%.
O=C(N/N=C\c1cn[nH]c1-c1ccccc1)c1ccc([N+](=O)[O-])cc1 was read as IL2 activator 0, Nrf2 activator 0%, BRCA1 expr up 0% and ELG1 repair inh -16%.
Screening Cc1ccc(C)c(CN2C(=O)c3ccccc3S(=O)(=O)c3ccc(C(=O)N4CCCCC4)cc32)c1 returned Nrf2 activator 0%.
Cn1c(=O)c2c(ncn2CC(=O)N/N=C/C(Br)=C/c2ccccc2)n(C)c1=O was read as IL2 activator 1, Nrf2 activator inconclusive, BRCA1 expr up -30% and ELG1 repair inh 6%.
Screening COc1ccc(-n2c(/C=C/c3cccc4ccccc34)nc3ccccc3c2=O)cc1Cl returned Nrf2 activator 0%.
`Cc1ccc(-c2nnc(Nc3cccc(O)c3)c3ccccc23)cc1S(=O)(=O)N1CCOCC1` gave Nrf2 activator 7%.
